Laboratory results from PMC4336329 (PLoS ONE, 2015).
The whole screen tested about 310,000 compounds, of which about 14,000 (4.5%) showed an effect of 50% or more. Effects have a minus sign here. The full list was thinned out, with strong results kept by preference.

These compounds were tested against human ether-à-go-go-related gene (hERG) potassium channel (human, UniProt Q12809) (assay: primary screen, population patch clamp on CHO cells stably expressing hERG; higher = less effect of the substance).
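Further: peak tail current of the secondary pulse compared with the same well before compound.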

human ether-à-go-go-related gene (hERG) potassium channel, sequence (Q12809 whole entry, looked up): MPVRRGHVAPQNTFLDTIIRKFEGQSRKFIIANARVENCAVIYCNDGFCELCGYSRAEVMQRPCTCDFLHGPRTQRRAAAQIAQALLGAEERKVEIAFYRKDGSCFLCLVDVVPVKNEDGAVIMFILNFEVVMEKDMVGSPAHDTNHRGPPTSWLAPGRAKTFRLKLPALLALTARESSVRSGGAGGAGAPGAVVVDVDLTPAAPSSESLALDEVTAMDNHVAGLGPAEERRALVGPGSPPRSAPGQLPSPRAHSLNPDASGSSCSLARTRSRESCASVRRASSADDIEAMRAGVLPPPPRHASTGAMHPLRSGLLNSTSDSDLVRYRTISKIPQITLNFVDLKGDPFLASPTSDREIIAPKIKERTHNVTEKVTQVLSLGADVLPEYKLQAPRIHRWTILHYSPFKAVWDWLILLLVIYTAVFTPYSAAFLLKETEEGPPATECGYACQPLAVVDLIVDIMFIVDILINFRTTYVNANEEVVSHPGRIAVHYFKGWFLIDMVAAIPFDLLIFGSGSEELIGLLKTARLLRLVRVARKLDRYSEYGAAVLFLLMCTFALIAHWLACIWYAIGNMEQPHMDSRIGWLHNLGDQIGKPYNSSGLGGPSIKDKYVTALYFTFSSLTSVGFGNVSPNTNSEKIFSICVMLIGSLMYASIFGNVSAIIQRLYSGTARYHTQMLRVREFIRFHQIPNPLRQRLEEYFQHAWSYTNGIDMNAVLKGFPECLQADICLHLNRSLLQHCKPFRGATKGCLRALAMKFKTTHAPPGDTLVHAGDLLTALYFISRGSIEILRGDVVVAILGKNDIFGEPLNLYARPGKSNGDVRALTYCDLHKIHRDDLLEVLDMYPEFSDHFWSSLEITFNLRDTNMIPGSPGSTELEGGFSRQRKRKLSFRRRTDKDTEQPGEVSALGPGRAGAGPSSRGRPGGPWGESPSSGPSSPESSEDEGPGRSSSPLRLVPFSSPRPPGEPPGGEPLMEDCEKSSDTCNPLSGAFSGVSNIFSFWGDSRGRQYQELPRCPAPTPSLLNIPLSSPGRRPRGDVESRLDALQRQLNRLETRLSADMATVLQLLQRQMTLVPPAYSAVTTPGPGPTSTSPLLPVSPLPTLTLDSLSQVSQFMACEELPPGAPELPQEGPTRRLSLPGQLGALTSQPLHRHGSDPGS

| Compound | hERG current change (%, negative = inhibition) at 10uM [%] |
| --- | --- |
| O=C(CCCn1c(SCc2cccc([N+](=O)[O-])c2)nc2ccccc2c1=O)NCC1CCCO1 (stereo not drawn) | -59.7 |
| Cc1cccc(N(Cc2ccccc2)C(=O)c2cccc(S(=O)(=O)N3CC(C)OC(C)C3)c2)c1 (stereo not drawn) | -9.56 |
| CCCCOc1ccc(Nc2cc(Cl)ccc2C(=O)O)cn1 | 23.5 |
| Cc1ccc(-c2nnc(SCC#CCOC(=O)c3ccco3)o2)cc1 | -6.36 |
| Cc1cccc(NC(=O)N2CCC(C(=O)c3ccc(F)cc3)CC2)c1 | -40.6 |
| O=C(CCN1CCN(C(c2ccccc2)c2ccccc2)CC1)N/N=C/c1ccc(O)cc1 | -54.8 |
| CN1c2ccccc2-c2nc3ccccc3n2C1c1ccco1 (stereo not drawn) | -15.3 |
| O=C(NNC(=O)c1ccc(-n2cncn2)c([N+](=O)[O-])c1)c1ccc(Cl)cc1 | -9.94 |
| Cc1cccc(C2Nc3ccccc3C(=O)N2c2ccccc2)n1 (stereo not drawn) | 4.41 |
| FC(F)(F)c1ccc2c(c1)n(Cc1ccccc1)c1[n+]2CCCCC1.[Cl-] | -24 |
| CCCCCCCN1C2=NCCN2c2ccccc21.Cl | -79.6 |
| Cc1ccccc1S(=O)(=O)Cc1ccc(C(=O)N(C)C2CCCCC2)o1 | -12.5 |
| COc1ccccc1N1CCN(C(=O)c2c(-c3c(Cl)cccc3Cl)noc2C)CC1 | 2.17 |
| C[N+]1(CCCCSc2ccc(O)cc2)CCCCC1.[I-] | -51.7 |
| COc1ccc(/C=C/C(=O)Nc2ccc(C)cc2)cc1S(=O)(=O)N1CCOCC1 | -32.6 |
| OC(COc1ccc2cc(Br)ccc2c1)CN1CCCC1 (stereo not drawn) | -70.2 |
| N#CCc1c(C#N)c(N)nc(N2CCOCC2)c1C#N | 1.34 |
| Cc1ccccc1NC(=O)c1c(C)[nH]c(=S)c(C#N)c1-c1ccc(Cl)cc1 | 21.1 |
| COc1cc(C2C(=O)N(C3CCCC3)CC(=O)N2Cc2ccco2)ccc1OC(C)C (stereo not drawn) | -27.6 |
| C=C1C(=O)O[C@H]2C1CC[C@@](C)(O)C13C=CC(C)(C21)C1(C3)C(=O)O[C@@H]2C3C(C)=CCC3[C@](C)(O)C[C@H](OC(C)=O)C21 (stereo partly drawn) | 2.81 |
| COCCN1C(=O)N(c2cccc(C)c2)C(=O)C1CC(=O)Nc1cc(OC)cc(OC)c1 (stereo not drawn) | 10.2 |
| c1ccc2c(c1)SCc1nnc(-c3ccncc3)n1-2 | -2.6 |
| CCN(CC)c1ccc(/C=N/NC(=O)c2cccc(S(=O)(=O)N3CCOCC3)c2)cc1 | -24.4 |
| COc1cc(C2C(C#N)=C(N)Oc3c2c(-c2ccccc2)nn3-c2ccccc2)cc(OC)c1OC (stereo not drawn) | -65 |

| Compound | hERG current change (%, negative = inhibition) at 10uM [%] |
| --- | --- |
| CN(Cc1ccco1)S(=O)(=O)c1nnc(NC(=O)c2ccccc2Cl)s1 | 15 |
| CCN1C(=NCCc2cccs2)N[C@@H](c2cccs2)C(C(=O)OC)=C1C | -64.2 |
| CC(=O)N1CCN(C(=O)c2ccc3c(c2)OCCO3)CC1 | 10.9 |
| O=S(=O)(Nc1ccc(Cl)cc1)c1cccc2cccnc12 | 12.8 |
| Cc1ccc(C(C)(C)C)c(OCCCCN2CCCC2)c1 | -19.9 |
| CC(C)N1CCc2c(sc(NC(=O)CCS(=O)(=O)c3ccccc3)c2C#N)C1.Cl | -9.63 |
| Cc1cccc2cc(CN(Cc3cccnc3)C(=O)c3ccccc3F)c(Cl)nc12 | -49.6 |
| NC(=O)Nc1ccc(Oc2c(F)c(F)c(F)c(F)c2F)cc1 | -11.5 |
| COc1ccc(NC(=O)CC(C)CC(=O)NCc2ccc(F)cc2)c(OC)c1 (stereo not drawn) | -4.08 |
| O=c1[nH]c(=O)n(CCC2=CCCCC2)c(O)c1/C=N/N1CCOCC1 | -21.6 |
| CCn1c(SCC(=O)Nc2ccc(C)cc2)nc2nc3c(cc2c1=O)COC(C)(C)C3 | -81.8 |
| O=C(c1cc(COc2ccc(F)cc2Cl)on1)N1CCN(C2CCCCC2)C(=O)C1 | -67.9 |
| CSC1=N/C(=C\c2ccccc2F)C(=O)S1 | -3.24 |
| CC1CCCC(C)N1CC(O)COCc1ccccc1.Cl (stereo not drawn) | 5.08 |
| CC(C)N(Cc1cc2ccccc2[nH]c1=O)C(=O)c1cccc([N+](=O)[O-])c1 | -13.4 |
| COC(=O)C1=C(c2ccc(OC(F)(F)F)cc2)C[C@@H]2CC[C@H]1N2C(=O)NCCOc1ccc(OC)cc1 | -26.3 |
| N#Cc1ccc(C(=O)OCCCc2cc3ccccc3c(=O)o2)cc1 | -69.4 |
| O=C1/C(=C\c2ccc(Br)o2)SC(=Nc2ccccc2)N1c1ccccc1 | -10.1 |
| COc1ccc(C(=O)C2CCCN(Cc3cnc(C)s3)C2)cc1OC (stereo not drawn) | -5.12 |
| CCOC(=O)c1cc(S(=O)(=O)N(C)Cc2ccccc2)cn1C | -11.7 |
| Cc1cccc(NC(=O)c2cccc(N3C(=O)C4C5CCC(C5)C4C3=O)c2)c1C (stereo not drawn) | -7.75 |
| CCOc1ccc(NC(=O)CN(C)C(=O)Cc2c(C)nc3ccccc3c2C)cc1OCC | -47 |
| COCCn1c(SC(C)C(=O)NCC2CCCO2)nc2scc(-c3ccc(F)cc3)c2c1=O (stereo not drawn) | -66.5 |
| COc1cc(/C=C2/SC(=S)N(CC(=O)O)C2=O)ccc1OCC(=O)Nc1ccc(C)c(C)c1 | -6.69 |
